From PubChem BioAssay AID624298 (National Center for Advancing Translational Sciences (NCATS), 2012) come the findings set out here.

Records with an inconclusive call do not appear. Entries that show only a call come without a potency. The source made the active and inactive calls. Calls come from the whole dose curve; as a rule, active = well fitted activation curve with a large enough effect; inconclusive = small, poorly fitted or top-dose-only effect; inactive = no such curve, though single readings can be large or run the other way.
Potency is the fitted concentration of half-maximal effect.

A short description of the test: Activators of T cell receptors: Hit Validation. The note with it: primary human leukocytes, cytokine release by HTRF, 48 h, TCR-stimulated with anti-CD3 beads; series mostly up to 46.1 µM. Summed up:
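Primary human leukocytes incubated 48 hr with anti-CD3 beads plus compound, without co-stimulation. Secreted IL-2 quantified by HTRF (europium cryptate donor, d2 acceptor, 665 nm emission).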
Regarding `CC(c1nnc(SCC(=O)c2c(N)n(C3CC3)c(=O)[nH]c2=O)n1-c1ccc(F)cc1)N(C)C` (stereo not given), the Potency result was “inactive”.

Regarding `COc1cc2c(cc1O)CCN(C(=O)CSc1nncn1C)[C@@H]2C`, the Potency result was “inactive”.

For `CC(=O)NC(CC(=O)O)C(=O)O` (stereo not given), the Potency result is “inactive”.

As to `C=CCNC(=S)Nc1ccc2nsnc2c1`, the Potency result is “inactive”.

In the case of `COc1ccc(NC(=O)COC(=O)CN2C(=O)C3CCCCC3C2=O)cc1OC` (stereo not given), the Potency entry is “inactive”.

With `O=C(O)c1ccccc1-c1c2cc(I)c(=O)c(I)c-2oc2c(I)c(O)c(I)cc12`, the Potency is 0.996 µM (active).

On to `COc1ccc(C(=O)Nc2cccc(NC(C)=O)c2)cc1OC`, for which the Potency result was “inactive”.

With `C[C@@H]1O[C@@H](O[C@H]2[C@H](Oc3cc(O)c4c(c3)O[C@H](c3ccc(O)cc3)CC4=O)O[C@H](CO)[C@@H](O)[C@@H]2O)[C@H](O)[C@H](O)[C@H]1O`, the Potency entry was “inactive”.

Turning to `CCCCCCC[C@@H](C/C=C/CCC(=O)N(C)C/C(=C/Cl)C/C(=C\C(=O)N1CC(OC)=CC1=O)OC)OC`, the Potency was 0.996 µM (active).

Turning to `O=C(OCc1cc(=O)n2cc(Br)ccc2n1)C1COc2ccccc2O1` (stereo not given), the Potency result is “inactive”.

Take `Cc1ccc(S(=O)(=O)N2CCC(C(=O)NNC(=O)c3ccccc3O)CC2)cc1C`: the Potency entry was “inactive”.

With `CN=c1nc(-c2ccccc2)n(-c2ccccc2)s1`, the Potency entry was “inactive”.

Consider `COc1ccccc1N1CCN(CCCC(=O)c2ccc(F)cc2)CC1`, for which the Potency result is “inactive”.

Turning to `Cc1n[nH]c(C)c1S(=O)(=O)N1CCCC(C(=O)Nc2nccs2)C1` (stereo not given), the Potency result was “inactive”.

As to `CCN(CC(=O)Nc1ccccc1C(F)(F)F)C(=O)c1ccccc1Sc1ccccc1C#N`, the Potency result was “inactive”.

Consider `CCN(CC(=O)Nc1c(F)cccc1F)C(=O)C1CCN(S(=O)(=O)c2ccccc2C(=O)OC)CC1`, for which the Potency entry was “inactive”.

Take `O=C1C=C(NCCc2ccccc2)C2(CCCCC2)O1`: the Potency result was “inactive”.

In the case of `Cc1onc(-c2c(F)cccc2Cl)c1C(=O)Nc1sc2c(c1C(N)=O)CCC2`, the Potency entry was “inactive”.

In the case of `COc1cc(N=c2ssnc2Cl)c(OC)cc1Cl`, the Potency result is “inactive”.

`CC(=O)c1cccc(NC(=O)C(C)OC(=O)c2cccc(S(=O)(=O)N3CCN(C)CC3)c2)c1` (stereo not given): the Potency entry was “inactive”.

Consider `COc1cccc(CNC(=O)c2ccc(Cl)c(S(=O)(=O)N3CCOCC3)c2)c1`, for which the Potency entry was “inactive”.

On to `O=C(COC(=O)/C=C/c1cccc(Br)c1)Nc1cccc(S(=O)(=O)NC2=NCCC2)c1`, for which the Potency entry is “inactive”.

For `Cc1ccc(NC(=O)C2CC(=O)N(Cc3ccco3)C2)cc1` (stereo not given), the Potency result is “inactive”.

Regarding `Cc1cc(NC(=O)CN2C(=O)NC(CC(C)C)C2=O)ccc1Br` (stereo not given), the Potency result is “inactive”.

In the case of `O=C(Nc1nnc(-c2ccccc2)s1)c1cccc(S(=O)(=O)N2CCOCC2)c1`, the Potency entry is “inactive”.

Regarding `C=C(C)C(=O)OCC(C)C`, the Potency entry is “inactive”.

As to `COc1ccc(Cl)cc1NC(=O)CN(C)C(=O)c1cn2ccccc2n1`, the Potency result was “inactive”.

As to `Cn1c(=O)c2c(ncn2CC(O)CO)n(C)c1=O` (stereo not given), the Potency entry was “inactive”.

Regarding `COc1ccc(OC)c(NC(=O)CSc2nc3[nH]c(=O)cc(O)c3s2)c1`, the Potency result was “inactive”.

Regarding `NC(=O)c1ccccc1`, the Potency entry is “inactive”.
